Test results as given in PubChem BioAssay (NCATS).
Records with an inconclusive call do not appear. Values without a mark were called inactive. Activity calls are given as the source filed them. Calls follow the shape of the dose curve; as a rule, active = well fitted inhibition curve with a large enough effect; inconclusive = small, poorly fitted or top-dose-only effect; inactive = flat fitted curve, though single readings scatter. Where a SMILES comes first, the peptide text is derived from it. The star is where a group is joined. AFC = O=c1cc(C(F)(F)F)c2ccc(N*)cc2o1

system: HEK293; experiment: Cytotoxic Profiling of Annotated Libraries Using Quantitative High-Throughput Screening (AID 1296008); conditions: Five cell lines viability, CellTiter-Glo ATP luminescence, 48-72 h; max response: hits give low values; also: nearly all actives have a fitted effect of over 60% in size
How it was run: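 Cells exposed to compounds for 48 or 72 hr at 37 degrees Celsius. Viability read as ATP-coupled luminescence with CellTiter-Glo after 10 min at room temperature.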
% is scaled to controls: 0 for no effect and ±100 for the full control effect; potency is read from the fitted curve at half-maximal effect.

Q: With `COC(=O)c1ccccc1O[C@@H]1O[C@H](CO)[C@@H](O)[C@H](O)[C@H]1O[C@@H]1O[C@@H](C)[C@H](O)[C@@H](O)[C@H]1O` as the molecule, how does the max response read?
A: 3.36%

Q: For `Cc1cc(N2CCN([C@@H]3CN[C@H](C(=O)N4CCSC4)C3)CC2)n(-c2ccccc2)n1`, which max response is on record?
A: -23.9%

Q: How did the max response turn out when `Cc1ccccc1CN1C2=NCCN2C(=O)C2=C1CCN(Cc1ccccc1)C2` was run?
A: -7.79%

Q: For `CN[C@@H]1[C@H](O[C@H]2[C@H](O[C@@H]3[C@@H](O)[C@H](O)[C@@H](N=C(N)N)[C@H](O)[C@H]3N=C(N)N)O[C@@H](C)[C@]2(O)C=O)O[C@@H](CO)[C@H](O)[C@H]1O`, which max response is on record?
A: 4.73%

Q: With `COc1c2c(c(C)c3c1C(=O)OC3)OC1(C)CC(O)C(C(C)(C)O)C(C)(CCC(=O)O)C1C2` (centres undefined) as the molecule, how does the max response read?
A: -5.2%

Q: Which Potency does the source give for `COC(=O)N[C@H](C(=O)N1[C@@H]2CC[C@@H](C2)[C@H]1c1nc2ccc(-c3ccc4c(c3)C(F)(F)c3cc(-c5cnc([C@@H]6CCC7(CC7)N6C(=O)[C@@H](NC(=O)OC)C(C)C)[nH]5)ccc3-4)cc2[nH]1)C(C)C` here?
A: 3.99 µM (active)

Q: For `CCn1c(=O)c(-c2ccn[nH]2)cc2c(C)nc(N)nc21`, which Potency is on record?
A: 4.61 µM (active)

Q: Which Potency does the source give for `c1cc(Nc2cc(C3CC3)[nH]n2)nc(Nc2ccc3nc[nH]c3c2)n1` here?
A: 1.16 µM (active)

Q: Which outcome does the source give for `CC1CC(O)C2(OC1=O)OC1C(O)C3C4CCC5CC(OC6OC(CO)C(O)C(O)C6OC6OC(C)C(O)C(O)C6O)CCC5(C)C4CCC3(C)C1C2C` (centres undefined) here?
A: inactive

Q: For `C=C[C@@](C)(O)CC/C=C(\C)C(=O)O[C@@H]1[C@@H]2O[C@]2(C)[C@H]2[C@H](O[C@@H]3O[C@H](CO)[C@@H](O)[C@H](O)[C@H]3O)OC=C[C@@]12O`, which max response is on record?
A: 0.966%

Q: Which max response does the source give for `COC(=O)C1=CO[C@@H](O[C@@H]2O[C@H](CO[C@@H]3O[C@H](COC(=O)/C=C/c4cc(OC)c(O)c(OC)c4)[C@@H](O)[C@H](O)[C@H]3O)[C@@H](O)[C@H](O)[C@H]2O)[C@@H]2C(CO)=CC[C@H]12` here?
A: 0.174%

Q: For `C/C=C/c1ccc2c(c1)[C@@H](C)[C@H](c1ccc(O)cc1)O2`, which max response is on record?
A: 1.71%

Q: `CC1=C2C[C@H]3O[C@@]3(C)CCC3O[C@@]3(C)C[C@@]2(O)OC1=O` (some centres undefined) was tested. Which max response did it give?
A: -4.05%

Q: For `CC(=O)N[C@@H](Cc1c[nH]c2ccccc12)C(=O)N[C@@H](CCC(=O)O)C(=O)N[C@@H](Cc1cnc[nH]1)C(=O)N[C@@H](CC(=O)O)C(=O)Nc1ccc2c(C(F)(F)F)cc(=O)oc2c1` (Ac-WEHD-{AFC}), which max response is on record?
A: -1.72%

Q: How did the outcome turn out when `COC(=O)C1=CO[C@@H](O[C@@H]2O[C@H](CO)[C@@H](O)[C@H](O)[C@H]2O)[C@@H]2C(CO)=CC[C@]12O` was run?
A: inactive

Q: How did the max response turn out when `COc1cc2c(cc1OC)N1C(=O)C[C@]34C=CCN5CC[C@@H]2[C@@H](CC3)[C@]514` was run?
A: -26.4%

Q: `CC(C)C[C@H](CC(=O)NO)C(=O)N[C@@H](Cc1ccc2ccccc2c1)C(=O)N[C@@H](C)C(=O)NCCN` was tested. Which max response did it give?
A: 0.393%

Q: For `CC(O)CO[C@@H]1O[C@H](CO)[C@@H](O)[C@H](O)[C@H]1O` (some centres undefined), which max response is on record?
A: -61.7%

Q: Which max response does the source give for `O=C(O)c1cc2cccc([N+](=O)[O-])c2[nH]1` here?
A: 2.87%

Q: For `C[C@@H]1O[C@@H](O[C@@H]2[C@@H](O)[C@H](O[C@H]3[C@H](O[C@H]4CC[C@@]5(C)C(CC[C@]6(C)C5CC=C5[C@@H]7CC(C)(C)CC[C@]7(C(=O)O[C@@H]7O[C@H](CO)[C@@H](O)[C@H](O)[C@H]7O[C@@H]7O[C@@H](C)[C@H](O[C@@H]8O[C@@H](C)[C@H](O)[C@@H](O)[C@H]8O)[C@@H](O)[C@H]7O)CC[C@]56C)[C@@]4(C)CO)O[C@H](C(=O)O)[C@@H](O)[C@@H]3O)O[C@H](CO)[C@H]2O)[C@H](O)[C@H](O)[C@H]1O` (some centres undefined), which max response is on record?
A: -2.3%

Q: For `C/C1=C\CC[C@H](C)CCO[C@@H]2O[C@H](CO[C@@H]3OC[C@](O)(COC1=O)[C@H]3O)[C@@H](O)[C@H](O)[C@H]2O`, which max response is on record?
A: -0.349%

Q: With `OC/C=C/C=C/[C@H]1Cc2cc(O)cc(O)c2O1` as the molecule, how does the max response read?
A: -7.6%

Q: `COc1cc([C@H]2c3cc(O)c(OC)cc3C[C@@H](CO[C@@H]3O[C@H](CO)[C@@H](O)[C@H](O)[C@H]3O)[C@@H]2CO)ccc1O` was tested. Which max response did it give?
A: -2.47%

Q: How did the max response turn out when `CN1CCc2nc(C(=O)N[C@@H]3C[C@@H](C(=O)N(C)C)CC[C@@H]3NC(=O)C(=O)Nc3ccc(Cl)cn3)sc2C1` was run?
A: -78.6%

Q: How did the max response turn out when `CC(C)S(=O)(=O)N[C@H]1CCOC[C@@H]1c1ccc(-c2ccc(C#N)s2)cc1` was run?
A: -111%

Q: `C/C=C(\C)C(=O)OCC1OC(OC2OC(COC(=O)/C(C)=C/C)C(OC3OC(CO)C(OC(=O)/C(C)=C/C)C(OC(=O)/C(C)=C/C)C3O)C(O)C2O)C(O)C(O)C1OC1OC(CO)C(OC(=O)/C(C)=C/C)C(OC(=O)/C(C)=C/C)C1O` (centres undefined) was tested. Which max response did it give?
A: -7.34%

Q: With `CC1(C(=O)O)CCCC2(C)C3CCC4CC3(CCC12)CC4=O` (centres undefined) as the molecule, how does the max response read?
A: 0.827%

Q: With `Nc1ncnc2c([C@@H]3N[C@H](CO)[C@@H](O)[C@H]3O)c[nH]c12` as the molecule, how does the max response read?
A: 1.17%

Q: With `COc1ccc(C2COc3cc(O)ccc3C2)c(O)c1` (centres undefined) as the molecule, how does the max response read?
A: -0.71%

Q: `Cc1onc(C(=O)N2CCN(C(c3ccc(Cl)cc3)c3ccc(Cl)cc3)CC2)c1[N+](=O)[O-]` was tested. Which Potency did it give?
A: 0.82 µM (active)

Q: With `CC(C)CC(=O)O[C@@H]1OC=C(CO[C@@H]2O[C@H](CO)[C@@H](O)[C@H](O)[C@H]2O)[C@H]2[C@@H]3O[C@H]3[C@@](O)(CO)[C@@H]12` as the molecule, how does the max response read?
A: -8.14%

Q: For `CC(=O)OC[C@H]1O[C@H](O[C@]2(CO)O[C@H](CO)[C@@H](OC(=O)/C=C/c3ccccc3)[C@@H]2O)[C@H](O)[C@@H](O)[C@@H]1O`, which max response is on record?
A: 2.62%

Q: Which max response does the source give for `CC(=O)OC1C(OC(=O)c2ccccc2)C2C(C)(C)CC(=O)CC2(C)C23CCC(C)(C2)C(O)CC13` (centres undefined) here?
A: -15.7%

Q: Which max response does the source give for `NC1CCCCN(c2c(F)cc3c(=O)c(C(=O)O)cn(C4CC4)c3c2Cl)C1` (centres undefined) here?
A: -12.1%

Q: How did the max response turn out when `C[C@@H]1CC[C@]2(C(=O)O[C@@H]3O[C@H](CO)[C@@H](O)[C@H](O)[C@H]3O)CC[C@]3(C)C(=CCC4[C@@]5(C)C[C@@H](O)[C@H](O)[C@](C)(C(=O)O)C5CC[C@]43C)[C@@H]2[C@]1(C)O` (some centres undefined) was run?
A: 2.11%

Q: For `C[C@@H]1O[C@@H](O[C@H]2[C@H](O)[C@@H](O)[C@H](OC3CCC4(C)C5CCC(C)(C(CO)OC6OC(CO)C(O)C(O)C6O)CC5=CCC4C3(C)C)O[C@@H]2CO)[C@H](O)[C@H](O)[C@H]1O` (some centres undefined), which max response is on record?
A: 4.31%

Q: How did the max response turn out when `O=C(O[C@H]1[C@@H]2C=CO[C@@H](O[C@@H]3O[C@H](CO)[C@@H](O)[C@H](O)[C@H]3O)[C@@H]2[C@@]2(CO)O[C@@H]12)c1ccccc1` was run?
A: -2.12%

Q: With `COc1cc(C(=O)OC[C@H]2O[C@@H](Oc3ccccc3/C=C/C(=O)O)[C@H](O)[C@@H](O)[C@@H]2O)cc(OC)c1OC` as the molecule, how does the max response read?
A: -0.285%

Q: For `CCOc1cc(N2CCC(O)CC2)ccc1Nc1ncc2c(n1)N(C1CCCC1)CCC(=O)N2C`, which Potency is on record?
A: 5.8 µM (active)
